Assay results as given in PubChem BioAssay.

target: Epidermal growth factor receptor (Homo sapiens) (UniProt P00533); test: EGFR binders on small-molecule microarrays, primary screen, biochemical, small-molecule microarray, 635 nm fluorescence (AID 1104); conditions: EGFR binding, higher = more signal;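 further: score merges 667 nm emission intensity with spot signal to noise over triplicate slides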
Sequence (P00533 whole entry, looked up): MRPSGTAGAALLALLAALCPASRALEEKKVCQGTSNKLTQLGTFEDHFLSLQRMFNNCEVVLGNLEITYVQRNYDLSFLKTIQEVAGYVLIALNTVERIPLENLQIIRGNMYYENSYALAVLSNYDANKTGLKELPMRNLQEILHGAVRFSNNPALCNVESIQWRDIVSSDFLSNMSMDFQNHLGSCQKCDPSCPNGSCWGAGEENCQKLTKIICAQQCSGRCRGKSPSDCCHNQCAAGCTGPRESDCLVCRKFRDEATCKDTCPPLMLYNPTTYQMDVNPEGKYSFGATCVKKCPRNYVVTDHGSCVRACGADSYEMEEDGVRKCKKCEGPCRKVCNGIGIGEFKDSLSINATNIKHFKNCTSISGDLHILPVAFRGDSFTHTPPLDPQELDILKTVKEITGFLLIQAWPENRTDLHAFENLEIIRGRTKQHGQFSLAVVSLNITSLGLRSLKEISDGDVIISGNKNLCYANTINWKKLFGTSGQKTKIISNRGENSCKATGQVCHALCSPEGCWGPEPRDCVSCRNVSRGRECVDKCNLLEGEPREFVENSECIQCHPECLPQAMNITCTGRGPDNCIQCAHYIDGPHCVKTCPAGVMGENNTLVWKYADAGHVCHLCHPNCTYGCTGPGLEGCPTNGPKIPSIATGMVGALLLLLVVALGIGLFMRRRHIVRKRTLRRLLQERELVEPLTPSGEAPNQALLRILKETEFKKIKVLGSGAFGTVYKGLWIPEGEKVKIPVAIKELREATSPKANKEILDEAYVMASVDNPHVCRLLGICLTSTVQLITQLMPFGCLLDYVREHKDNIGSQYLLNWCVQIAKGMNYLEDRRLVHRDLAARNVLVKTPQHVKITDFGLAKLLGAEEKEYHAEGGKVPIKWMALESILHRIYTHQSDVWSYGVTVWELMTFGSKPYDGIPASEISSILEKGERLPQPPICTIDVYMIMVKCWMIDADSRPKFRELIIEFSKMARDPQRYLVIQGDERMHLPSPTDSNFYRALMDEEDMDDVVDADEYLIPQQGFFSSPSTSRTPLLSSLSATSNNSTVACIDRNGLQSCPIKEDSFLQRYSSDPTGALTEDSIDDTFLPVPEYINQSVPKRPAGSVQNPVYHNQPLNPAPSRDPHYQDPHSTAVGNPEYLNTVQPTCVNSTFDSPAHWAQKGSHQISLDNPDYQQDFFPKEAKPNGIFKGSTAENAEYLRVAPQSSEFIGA

First: CCOC(=O)C1=C[C@@H](C(C)(C)C)N(S(=O)(=O)c2ccc(C)cc2)[C@H]1c1cccc2ccccc12
Second: Cc1ccc(N2C(=O)c3ccccc3[C@@H](C(=O)NCCCN(C)C)[C@@H]2c2ccc(CO)cc2)nc1
The composite z-score of the first is lower: -0.138 for the first, 0.239 for the second.

Compared with `C=CC[C@@]1(C(=O)NCCCOC)N=C(c2ccc(OCCCO)cc2)O[C@@H]1c1ccccc1`, `[N-]=[N+]=Nc1ccccc1C[C@]1(C(=O)NCCN2CCOCC2)COC(c2ccc(OCCCO)cc2)=N1` is higher in composite z-score: -0.848 for the first, -0.408 for the second.

Compared with `Cc1ccc(F)cc1S(=O)(=O)N[C@@H]1CCN(Cc2ccc(Br)cc2)C1`, `OCCCC1=CC(c2ccc(CN3CCCC3)cc2)N(Cc2cc3c(cc2Br)OCO3)CC1` (stereo not given) is lower in composite z-score: 0.529 for the first, 0.259 for the second.

Going from `COC(=O)C1=CC(CCCO)=CC(c2ccc(CN3CCCC3)cc2)N(Cc2cccc(OC(F)(F)F)c2)C=C1C(=O)OC` (stereo not given) to `CCCNC(=O)[C@@H]1c2ccccc2C(=O)N(Cc2ccc(OC(F)(F)F)cc2)[C@H]1c1ccc(CO)cc1`, the composite z-score falls from 0.121 to -0.0259.

Compared with `CC(CO)N1C(=O)[C@@H]2[C@H]3C(=O)OCC=C[C@H]3OC23C=CCN(Cn2nnc4ccccc42)C(=O)[C@@H]13` (stereo not given in full), `O=C1OCCC=C[C@H]2OC34C=CCN(c5ccc6ccccc6c5)C(=O)[C@H]3N(CCCO)C(=O)[C@@H]4C12` (stereo not given in full) is lower in composite z-score: -1.29 for the first, -1.93 for the second.

Compared with `CC(C)NC(=O)[C@@]1(c2ccc([N+](=O)[O-])cc2)CC(=O)N(C2CCCCC2)[C@@H]1c1ccc(CO)cc1`, `O=C1CS(=O)(=O)C(c2cccc([N+](=O)[O-])c2)N1c1ccccc1` (stereo not given) is higher in composite z-score: 0.0344 for the first, 0.591 for the second.

Going from `NC(=O)NCC#Cc1ccc2c(c1)[C@]1(C(=O)N2)[C@H](c2ccccc2OCCO)N2[C@H](c3ccccc3)[C@H](c3ccccc3)OC(=O)[C@H]2[C@@H]1C(=O)NC[C@H](O)c1ccccc1` to `COCCOC(=O)N1C(=O)[C@@]2(c3cc(C#CC4=CCCCC4)ccc31)[C@H](c1ccccc1OCCO)N1[C@H](c3ccccc3)[C@H](c3ccccc3)OC(=O)[C@H]1[C@@H]2C(=O)NC[C@H](O)c1ccccc1`, the composite z-score rises from -0.895 to 0.741.

Going from `CCCC[C@@H](O)C1=C(COc2ccccc2)C[C@H]2C(=O)N(Cc3ccccc3)C(=O)[C@H]2[C@H]1CO` to `C#CCN(Cc1ccccc1Br)[C@H](/C=C/c1ccccc1)[C@@H](O)Cc1ccccc1`, the composite z-score falls from 0.357 to -1.45.

First: COC(=O)[C@@]1(Cc2ccc(F)cc2)[C@H]2c3cc(C(=O)N(C)C)n(Cc4ccc(OC(F)(F)F)cc4)c3C[C@H]2CN1C(=O)c1ccccc1
Second: COc1ccc(C(=O)Nc2ccc(CN3C(=O)[C@]4(O[C@H](CC(=O)N5Cc6ccccc6C[C@H]5CO)[C@@H]([Si](C)(C)c5ccc(OC)cc5)[C@@H]4C)c4ccccc43)cc2)cc1
The composite z-score of the first is lower: 0.18 for the first, 0.749 for the second.

Compared with `COCCOC(=O)N1C(=O)[C@@]2(c3cc(C#CC4=CCCCC4)ccc31)[C@H](c1ccccc1OCCO)N1[C@H](c3ccccc3)[C@H](c3ccccc3)OC(=O)[C@H]1[C@@H]2C(=O)N1CCN(c2ncccn2)CC1`, `C=CC[C@]1(C(=O)N2CCOCC2)COC(c2ccc(OCCCO)cc2)=N1` is lower in composite z-score: 0.502 for the first, -0.238 for the second.

Compared with `CCCC=C(CCC)[C@@H](NS(=O)(=O)CC12CCC(CC1=O)C2(C)C)c1ccc(C(=O)OC)cc1` (stereo not given in full), `COC(=O)[C@@H]1N=C(c2ccc(OCCCO)cc2)O[C@@H]1C` is lower in composite z-score: 0.273 for the first, -0.55 for the second.

Compared with `CC(C)[Si](C#C[Si](C(C)C)(C(C)C)C(C)C)(O[C@H](c1ccccc1)c1cn(Cc2ccccc2)nn1)C(C)C`, `NCCCCCCNC(=O)[C@@H]1C[C@@H]2C(=O)N[C@@H](CCCCN)C(=O)N2[C@@H]1c1ccc(O)cc1` is higher in composite z-score: 0.392 for the first, 0.456 for the second.

With `C[N+](C)(C)CCCC[C@@H]1NC(=O)[C@@H]2C[C@H](C(=O)NCCCCCCN)[C@H](c3cccc(OCCO)c3)N2C1=O` the composite z-score was 0.132.

target: Follistatin-related protein 3 (Homo sapiens) (UniProt O95633); test: FSTL3 binders on small-molecule microarrays, primary screen, biochemical, small-molecule microarray, 635 nm fluorescence (AID 1105); conditions: FSTL3 binding, higher = more signal;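 further: score merges emission near 667 nm and signal to noise per printed spot across three slides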
Sequence (O95633 whole entry, looked up): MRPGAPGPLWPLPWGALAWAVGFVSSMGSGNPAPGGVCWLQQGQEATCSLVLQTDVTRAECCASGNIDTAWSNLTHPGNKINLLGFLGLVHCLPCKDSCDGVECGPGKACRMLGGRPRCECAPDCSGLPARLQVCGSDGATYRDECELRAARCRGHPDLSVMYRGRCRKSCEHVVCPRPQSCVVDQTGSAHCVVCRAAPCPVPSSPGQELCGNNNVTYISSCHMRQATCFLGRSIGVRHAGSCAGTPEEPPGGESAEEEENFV

Going from `C=CCC(OC(C)=O)[C@@H]1[C@@H](N(Cc2ccc(-c3ccccc3)cc2)C(=O)c2ccc(-c3ccccc3)cc2)c2cc(OCCCO)ccc2N1C(=O)c1ccc2ccccc2c1` (stereo not given in full) to `CCOC(=O)C[C@H]1[C@H](OC(=O)c2cc3ccccc3oc2=O)[C@@H](NC(=O)c2ccc3ccccc3n2)c2cc(OCCCO)ccc2N1C(=O)Cc1ccc(OC)cc1`, the composite z-score rises from 0.453 to 1.2.

Compared with `Cc1ccc(S[C@]2(C(=O)NCC(F)(F)F)CC(=O)N(Cc3cc(C(F)(F)F)cc(C(F)(F)F)c3)[C@@H]2c2ccc(CO)cc2)cc1`, `CCCNC(=O)[C@@H]1c2ccccc2C(=O)N(Cc2ccc(OC(F)(F)F)cc2)[C@H]1c1ccc(CO)cc1` is higher in composite z-score: -0.861 for the first, 0.0777 for the second.

Compared with `COC(=O)[C@@]1(Cc2ccc(OC)cc2)[C@H]2c3cc(C(=O)N4CCCC4)n(CCc4c[nH]c5ccc(O)cc45)c3C[C@H]2CN1C(=O)c1ccccc1`, `COC(=O)[C@@]1(Cc2ccccc2)[C@H]2c3cc(C(=O)N4CCCC4)n(CCc4ccccn4)c3C[C@H]2CN1C(=O)c1ccccc1` is lower in composite z-score: 1.13 for the first, 0.921 for the second.

First: NC(=O)[C@@]1(Cc2ccccc2)COC(c2ccc(OCCCO)cc2)=N1
Second: [N-]=[N+]=Nc1ccccc1C[C@]1(C(=O)NCCN2CCOCC2)COC(c2ccc(OCCCO)cc2)=N1
The composite z-score of the first is lower: -0.807 for the first, -0.264 for the second.

First: COCCOC(=O)N1C(=O)[C@@]2(c3cc(C#CCCO)ccc31)[C@H](C(=O)Nc1nc3ccccc3s1)[C@H]1C(=O)O[C@H](c3ccccc3)[C@H](c3ccccc3)N1[C@@H]2c1ccc(O)cc1
Second: COCCOC(=O)N1C(=O)[C@@]2(c3cc(C#CC4=CCCCC4)ccc31)[C@H](c1ccccc1OCCO)N1[C@H](c3ccccc3)[C@H](c3ccccc3)OC(=O)[C@H]1[C@@H]2C(=O)NC[C@H](O)c1ccccc1
The composite z-score of the first is higher: 1.43 for the first, 1.42 for the second.

Compared with `COc1ccc([Si](C)(C)[C@@H]2[C@@H](CCO)O[C@]3(C(=O)N(Cc4ccccc4)c4ccc(N5CCOC5=O)cc43)[C@H]2C)cc1`, `COc1ccc(C(=O)Nc2ccc(CN3C(=O)[C@]4(O[C@H](CC(=O)N5Cc6ccccc6C[C@H]5CO)[C@@H]([Si](C)(C)c5ccc(OC)cc5)[C@@H]4C)c4ccccc43)cc2)cc1` is higher in composite z-score: 0.637 for the first, 0.833 for the second.

First: C=C(/C(=C/C[C@H](OC(C)=O)c1ccc(CO)o1)c1cnc2ccccc2c1)C(C)C
Second: Cc1ccc(N2C(=O)c3ccccc3[C@@H](C(=O)NCCCN(C)C)[C@@H]2c2ccc(CO)cc2)nc1
The composite z-score of the first is higher: 1.58 for the first, 0.102 for the second.

Compared with `COCC(=C=CC[C@H](O)c1ccc(OCCO)cc1)CCO`, `COC(=O)[C@@H]1N=C(c2ccc(OCCCO)cc2)O[C@@H]1C` is lower in composite z-score: 0.593 for the first, -0.0372 for the second.

First: CCOC(=O)C1=C[C@@H](C(C)(C)C)N(S(=O)(=O)c2ccc(C)cc2)[C@H]1c1cccc2ccccc12
Second: COC(=O)[C@@]1(Cc2ccc(F)cc2)[C@H]2c3cc(C(=O)N(C)C)n(Cc4ccc(OC(F)(F)F)cc4)c3C[C@H]2CN1C(=O)c1ccccc1
The composite z-score of the first is higher: 0.7 for the first, 0.298 for the second.

Going from `C=CC[C@@]1(C(=O)NCCCOC)N=C(c2ccc(OCCCO)cc2)O[C@@H]1c1ccccc1` to `C=CC[C@]1(C(=O)N2CCOCC2)COC(c2ccc(OCCCO)cc2)=N1`, the composite z-score rises from -0.439 to 0.264.

Going from `Cc1ccc(F)cc1S(=O)(=O)N[C@@H]1CCN(Cc2ccc(Br)cc2)C1` to `OCCCC1=CC(c2ccc(CN3CCCC3)cc2)N(Cc2cc3c(cc2Br)OCO3)CC1` (stereo not given), the composite z-score rises from 0.752 to 0.809.

Compared with `COC(=O)C1=CC(CCCO)=CC(c2ccc(CN3CCCC3)cc2)N(Cc2cccc(OC(F)(F)F)c2)C=C1C(=O)OC` (stereo not given), `CCCC[C@@H](O)C1=C(COc2ccccc2)C[C@H]2C(=O)N(Cc3ccccc3)C(=O)[C@H]2[C@H]1CO` is higher in composite z-score: 0.637 for the first, 0.78 for the second.

Compared with `CC(CO)N1C(=O)[C@@H]2[C@H]3C(=O)OCC=C[C@H]3OC23C=CCN(Cn2nnc4ccccc42)C(=O)[C@@H]13` (stereo not given in full), `O=C1OCCC=C[C@H]2OC34C=CCN(c5ccc6ccccc6c5)C(=O)[C@H]3N(CCCO)C(=O)[C@@H]4C12` (stereo not given in full) is lower in composite z-score: -1.13 for the first, -1.94 for the second.

Compared with `CC(C)NC(=O)[C@@]1(c2ccc([N+](=O)[O-])cc2)CC(=O)N(C2CCCCC2)[C@@H]1c1ccc(CO)cc1`, `O=C1CS(=O)(=O)C(c2cccc([N+](=O)[O-])c2)N1c1ccccc1` (stereo not given) is lower in composite z-score: 1.04 for the first, 0.6 for the second.

Going from `NC(=O)NCC#Cc1ccc2c(c1)[C@]1(C(=O)N2)[C@H](c2ccccc2OCCO)N2[C@H](c3ccccc3)[C@H](c3ccccc3)OC(=O)[C@H]2[C@@H]1C(=O)NC[C@H](O)c1ccccc1` to `COCCOC(=O)N1C(=O)[C@@]2(c3cc(C#CC4=CCCCC4)ccc31)[C@H](c1ccccc1OCCO)N1[C@H](c3ccccc3)[C@H](c3ccccc3)OC(=O)[C@H]1[C@@H]2C(=O)N1CCN(c2ncccn2)CC1`, the composite z-score rises from -0.355 to 1.06.

First: CCCC=C(CCC)[C@@H](NS(=O)(=O)CC12CCC(CC1=O)C2(C)C)c1ccc(C(=O)OC)cc1 (stereo not given in full)
Second: C[N+](C)(C)CCCC[C@@H]1NC(=O)[C@@H]2C[C@H](C(=O)NCCCCCCN)[C@H](c3cccc(OCCO)c3)N2C1=O
The composite z-score of the first is lower: 0.337 for the first, 0.776 for the second.

Compared with `CC(C)[Si](C#C[Si](C(C)C)(C(C)C)C(C)C)(O[C@H](c1ccccc1)c1cn(Cc2ccccc2)nn1)C(C)C`, `C#CCN(Cc1ccccc1Br)[C@H](/C=C/c1ccccc1)[C@@H](O)Cc1ccccc1` is lower in composite z-score: 0.628 for the first, -1.21 for the second.

`NCCCCCCNC(=O)[C@@H]1C[C@@H]2C(=O)N[C@@H](CCCCN)C(=O)N2[C@@H]1c1ccc(O)cc1` gave a composite z-score of 0.27.
